A short description of assay [1]: Human pregnane X receptor (PXR) small molecule agonists, qHTS cell viability counter screen (AID 1346977). Note: nearly all actives have a fitted effect of over 50% in size. The procedure, abridged: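 Cytotoxicity counter screen run in the same wells as the PXR luciferase assay, using PXR-Luc HepG2 cells in charcoal-stripped serum medium. Viability: CellTiter-Fluor fluorescence after 24hr compound treatment.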
On the technique in general: In qHTS, concentration-response curves come from the screen itself.

Assay [2] in a line: Caspase-3/7 induction in HepG2 cells by small molecules, qHTS assay (AID 1346978). Note: nearly all actives have a fitted effect of over 15% in size. The procedure, abridged:
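Caspase-3/7 induction was measured by Caspase-Glo 3/7 luminescence (30 min, room temperature) after a 17 hr compound exposure of wild-type HepG2 cells seeded at 2,000 per well and pre-incubated 5 hr.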

Assay [3] in a line: Caspase-3/7 induction in CHO-K1 cells by small molecules, qHTS cell viability counter screen (AID 1346979). Note: nearly all actives have a fitted effect of over 35% in size. The procedure, abridged:
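Cytotoxicity counter screen run in parallel with the caspase-3/7 assay: CHO-K1 cells, 16hr compound treatment at 37C, then CellTiter-Fluor for 1hr before fluorescence reading.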

Assay [4] in a line: Caspase-3/7 induction in CHO-K1 cells by small molecules, qHTS assay (AID 1346980). Note: nearly all actives have a fitted effect of over 15% in size. The procedure, abridged:
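Luminescent Caspase-Glo 3/7 read (30min, room temperature) quantified apoptosis induction. Cells were wild-type CHO-K1, treated with compound for 17hr at 37 C and 5% CO2.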

Assay [5] in a line: Caspase-3/7 induction in HepG2 cells by small molecules, qHTS cell viability counter screen (AID 1346981). Note: series mostly up to about 92 µM; nearly all actives have a fitted effect of over 30% in size. The gist of the method: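 In this quantitative HTS counter screen, compounds delivered in DMSO were left on unmodified HepG2 cells for 16 hr at 37 C. Viability was then determined fluorometrically with CellTiter-Fluor, in parallel with caspase-3/7 induction in the same wells.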

Assay [6] addresses Nuclear receptor subfamily 1 group I member 2 (Homo sapiens) (UniProt O75469). Briefly: Human pregnane X receptor (PXR) small molecule agonists, qHTS assay (AID 1346982). Note: nearly all actives have a fitted effect of over 35% in size. Note: potency is the fitted concentration of half-maximal effect. The procedure, abridged: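 Reporter HepG2 cells expressing PXR-Luc are cultured in charcoal-stripped FBS (5%), treated with compounds for 24 hr at 37 C, and assayed by ONE-Glo luminescence after 30 min at room temperature.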

Assay [7] addresses Acetylcholinesterase (Homo sapiens) (UniProt P22303). Briefly: Acetylcholinesterase (AChE) small molecule antagonists: enzyme-based qHTS assay (AID 1347397; calls by dose curve; note: nearly all actives have a fitted effect of over 55% in size). The settings on record: Potency: AChE enzyme activity inhibition. The gist of the method: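 First, recombinant human AChE (50 mU/mL as dispensed) received test compound or DMSO. Second, plates stood 30 min at room temperature. Third, DTNB and acetylthiocholine were added, followed by 10 min at room temperature and colorimetric detection.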

For assay [8] the target is unchanged. The assay is described as follows: Acetylcholinesterase (AChE) small molecule antagonists: fluorescence cell-based qHTS assay (AID 1347398; calls by dose curve; note: nearly all actives have a fitted effect of over 50% in size). The settings on record: Potency: AChE activity. The gist of the method: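 Homogeneous quantitative HTS format. SH-SY5Y cells seeded at 2,000 per well settle overnight at 37 C. Compound pretreatment runs 30 min (37 C, 5% CO2); substrate/probe mix then reacts 40 min at RT before reading 490/520 nm.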

Assay [9] shares this target. The assay is described as follows: Acetylcholinesterase (AChE) small molecule antagonists: enzyme-based qHTS assay with human liver microsomes (AID 1347399; calls by dose curve; note: nearly all actives have a fitted effect of over 60% in size). The settings on record: Potency: qHTS inhibition. The gist of the method:
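Recombinant human AChE (50 mU/mL in the enzyme mix) and human liver microsomes (0.25 mg/mL final) were preincubated with compound and NADPH (0.25 mg/mL final) for 30 min at 37 C. Acetylthiocholine/DTNB was then added; thiocholine was read colorimetrically after 10 min at room temperature.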

In assay [10] the target is Cytochrome P450 2D6 (Homo sapiens) (UniProt P10635). Briefly: Cytochrome P450 Family 2 Subfamily D Member 6 (CYP2D6) small molecule antagonists: luciferase reporter qHTS assay (AID 1671196). Note: nearly all actives have a fitted effect of over 50% in size. Note: potency is the fitted concentration of half-maximal effect. The procedure, abridged:
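Test chemicals meet CYP2D6 plus proluciferin substrate (10 min, RT); NADPH regenerating solution then drives turnover for 1 h. Detection reagent halts the reaction; luminescence measured after 20 min.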
(In general: Reporter assays use an easily measured gene product as a stand-in for the process of interest.)

In assay [11] the target is Cytochrome P450 2C19 (Homo sapiens) (UniProt P33261). Briefly: Cytochrome P450 Family 2 Subfamily C Member 19 (CYP2C19) small molecule antagonists: luciferase reporter qHTS assay (AID 1671197). Note: nearly all actives have a fitted effect of over 65% in size. Note: potency is the fitted concentration of half-maximal effect. The gist of the method:
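Relative luminescence units recorded 20 min after the detection reagent stopped a 1 h, 37C CYP2C19 reaction on proluciferin substrate, which was started by NADPH regeneration following 10 min room-temperature compound preincubation; ketoconazole positive control.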

Assay [12] concerns the target Cytochrome P450 2C9 (Homo sapiens) (UniProt P11712). The assay is described as follows: Cytochrome P450 Family 2 Subfamily C Member 9 (CYP2C9) small molecule antagonists: luciferase reporter qHTS assay (AID 1671198). Note: nearly all actives have a fitted effect of over 50% in size. Note: potency is the fitted concentration of half-maximal effect. The procedure, abridged:
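Enzyme-substrate mix preincubated with compound 10 min at room temperature; reaction started with NADPH regeneration solution, 1 h 37C. Luminescent luciferin product read after 20 min detection reagent.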

Assay [13] addresses Cytochrome P450 1A2 (Homo sapiens) (UniProt P05177). The assay is described as follows: Cytochrome P450 Family 1 Subfamily A Member 2 (CYP1A2) small molecule antagonists: luciferase reporter qHTS assay (AID 1671199). Note: nearly all actives have a fitted effect of over 50% in size. Note: potency is the fitted concentration of half-maximal effect. The procedure, abridged: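 Steps: enzyme-substrate mix dispensed; test compounds and furafylline control pinned in; 10 min room temperature; NADPH regeneration solution added, 1 h; reaction stopped with luciferin detection reagent; luminescence read after 20 min.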

Assay [14] has as its target Voltage-gated inwardly rectifying potassium channel KCNH2 (Homo sapiens) (UniProt Q12809). The assay is described as follows: Human Ether-a-go-go-Related Gene (hERG) channel small molecule antagonists: fluorescence cell-based qHTS assay (AID 1671200). The procedure, abridged:
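Fluorescence at 540 nm emission (480 nm excitation) was recorded kinetically for 2 min at 1-second intervals once the thallium-containing stimulus reached cells previously loaded with FluxOR II dye.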

In assay [15] the target is Acetylcholinesterase (Homo sapiens) (UniProt P22303). The assay is described as follows: Acetylcholinesterase (AChE) small molecule antagonists: colormetric cell-based qHTS assay (AID 1347395; calls by dose curve; note: nearly all actives have a fitted effect of over 30% in size). The gist of the method:
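Cells (SH-SY5Y, 2,000 per well) are seeded and left overnight at 37 C. Compound is added for 30 min, then DTNB and acetylthiocholine for a further 90 min at 37 C before absorbance-based thiocholine detection.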

Assay [16] addresses Nuclear receptor subfamily 1 group I member 2 (Rattus norvegicus) (UniProt Q9R1A7). Briefly: Rat pregnane X receptor (rPXR) activation by small molecules, qHTS assay (AID 1346983). Note: nearly all actives have a fitted effect of over 20% in size. The settings on record: rPXR luciferase reporter cells, One-Glo luminescence, 24 h; max activation: hits give high values. The gist of the method:
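Luminescent readout (One-Glo luciferase, 30 min room temperature) followed 24 hr compound treatment at 37 C of rPXR cells plated 2,000 per well and preincubated 5hr; qHTS format with compounds delivered in DMSO.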

Assay [17] addresses Nuclear receptor subfamily 1 group I member 2 (Homo sapiens) (UniProt O75469). The assay is described as follows: CYP3A4 induction through human pregnane X receptor (PXR) by small molecules, qHTS assay (AID 1346984). Note: nearly all actives have a fitted effect of over 40% in size. The gist of the method:
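Induction measured in HepG2-based DPX-2 cells co-expressing human PXR and a CYP3A4 promoter-driven luciferase. After a 24-hour compound exposure, cells received CYP3A4 luciferin substrate at 3uM final for 3 hours, and light output was then recorded.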

Assay [18] has the same target. Briefly: Human pregnane X receptor (PXR) activation by small molecules, qHTS assay (AID 1346985). Note: nearly all actives have a fitted effect of over 40% in size. The gist of the method: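 DPX-2 cells (HepG2 co-transfected with a PXR response element and a CYP3A4-promoter luciferase construct) were seeded at 2,000 per well, rested 5 hr at 37C, then exposed to DMSO-dissolved compounds for 24 hr. Activation was read as luciferase luminescence.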

In assay [19] the target is Cytochrome P450 3A4 (Homo sapiens) (UniProt P08684). Briefly: Cytochrome P450 Family 3 Subfamily A Member 4 (CYP3A4) small molecule antagonists: luciferase reporter qHTS assay (AID 1671201). Note: nearly all actives have a fitted effect of over 50% in size. Note: potency is the fitted concentration of half-maximal effect. The gist of the method:
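qHTS, 1536-well. CYP3A4 + proluciferin substrate, cpd 10 min RT → NADPH regen 1 h RT → detection reagent 20 min → luminescence (RLU). Ketoconazole positive control.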

Several values for one entry are separate records, joined by “and”; a condition that tells them apart may be missing. Equal entries are not always repeated. Values without a mark were called inactive. Results filed as inconclusive are left out. Activity calls are given as the source filed them. Unless noted, calls come from the whole dose curve; as a rule, active = well fitted curve in the direction sought with a large enough effect in the repeat runs; inconclusive = weak or mixed curves; inactive = no such curve, though single readings can be large; an effect the other way counts as inactive or inconclusive.
% is set by controls: 0 for no effect and ±100 for the full control effect.

Sequence of Cytochrome P450 2D6 (Homo sapiens) (P10635 whole entry, looked up): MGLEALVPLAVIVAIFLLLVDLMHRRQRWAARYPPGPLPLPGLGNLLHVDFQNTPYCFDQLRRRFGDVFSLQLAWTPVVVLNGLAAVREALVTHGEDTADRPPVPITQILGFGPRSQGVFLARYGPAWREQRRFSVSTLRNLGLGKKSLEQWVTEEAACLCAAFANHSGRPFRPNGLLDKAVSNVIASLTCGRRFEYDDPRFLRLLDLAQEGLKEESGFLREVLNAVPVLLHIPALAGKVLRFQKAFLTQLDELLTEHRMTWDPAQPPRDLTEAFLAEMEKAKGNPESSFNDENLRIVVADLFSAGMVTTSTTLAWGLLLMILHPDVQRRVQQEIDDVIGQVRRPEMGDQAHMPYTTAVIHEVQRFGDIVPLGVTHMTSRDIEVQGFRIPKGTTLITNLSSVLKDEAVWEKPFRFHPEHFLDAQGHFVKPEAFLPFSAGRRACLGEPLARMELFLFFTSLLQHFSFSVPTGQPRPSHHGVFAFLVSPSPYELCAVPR
Sequence of Acetylcholinesterase (Homo sapiens) (P22303 whole entry, looked up): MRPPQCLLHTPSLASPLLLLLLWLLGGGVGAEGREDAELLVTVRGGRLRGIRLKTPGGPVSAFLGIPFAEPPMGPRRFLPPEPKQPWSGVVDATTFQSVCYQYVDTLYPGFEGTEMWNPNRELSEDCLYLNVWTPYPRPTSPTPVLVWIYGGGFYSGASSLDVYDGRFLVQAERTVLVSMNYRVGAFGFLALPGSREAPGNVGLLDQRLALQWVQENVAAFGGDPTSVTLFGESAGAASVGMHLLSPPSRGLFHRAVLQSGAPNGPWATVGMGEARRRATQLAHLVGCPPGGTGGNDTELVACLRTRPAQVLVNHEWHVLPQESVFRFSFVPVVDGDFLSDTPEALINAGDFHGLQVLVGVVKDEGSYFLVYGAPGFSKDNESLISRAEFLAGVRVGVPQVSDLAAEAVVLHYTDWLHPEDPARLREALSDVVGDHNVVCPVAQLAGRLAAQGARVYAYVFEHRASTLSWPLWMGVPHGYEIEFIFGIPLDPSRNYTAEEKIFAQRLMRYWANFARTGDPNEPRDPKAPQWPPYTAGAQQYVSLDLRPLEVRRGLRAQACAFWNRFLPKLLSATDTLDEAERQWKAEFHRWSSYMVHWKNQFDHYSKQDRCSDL
Sequence of Nuclear receptor subfamily 1 group I member 2 (Rattus norvegicus) (Q9R1A7 whole entry, looked up): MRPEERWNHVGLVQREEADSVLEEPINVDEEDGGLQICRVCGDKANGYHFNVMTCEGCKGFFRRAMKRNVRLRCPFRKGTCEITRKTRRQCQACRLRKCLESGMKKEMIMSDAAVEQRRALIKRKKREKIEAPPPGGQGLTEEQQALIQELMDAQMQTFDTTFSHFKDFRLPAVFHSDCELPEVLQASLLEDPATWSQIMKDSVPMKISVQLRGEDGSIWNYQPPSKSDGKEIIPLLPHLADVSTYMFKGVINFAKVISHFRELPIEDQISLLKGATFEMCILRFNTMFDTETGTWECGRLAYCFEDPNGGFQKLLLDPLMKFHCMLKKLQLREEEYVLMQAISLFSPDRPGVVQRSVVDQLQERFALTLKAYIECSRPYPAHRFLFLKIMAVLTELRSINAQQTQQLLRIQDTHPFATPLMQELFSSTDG
Sequence of Nuclear receptor subfamily 1 group I member 2 (Homo sapiens) (O75469 whole entry, looked up): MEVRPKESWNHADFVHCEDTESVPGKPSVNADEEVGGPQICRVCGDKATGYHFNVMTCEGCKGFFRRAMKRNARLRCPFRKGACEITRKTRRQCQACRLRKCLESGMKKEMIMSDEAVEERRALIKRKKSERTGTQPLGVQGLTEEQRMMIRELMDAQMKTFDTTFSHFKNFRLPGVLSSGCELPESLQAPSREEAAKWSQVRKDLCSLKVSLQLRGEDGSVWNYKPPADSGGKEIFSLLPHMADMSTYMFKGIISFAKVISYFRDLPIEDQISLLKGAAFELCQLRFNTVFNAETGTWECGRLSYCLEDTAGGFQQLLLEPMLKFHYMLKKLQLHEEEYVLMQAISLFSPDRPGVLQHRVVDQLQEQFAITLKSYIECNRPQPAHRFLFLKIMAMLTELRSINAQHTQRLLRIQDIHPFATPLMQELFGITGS
Sequence of Cytochrome P450 2C19 (Homo sapiens) (P33261 whole entry, looked up): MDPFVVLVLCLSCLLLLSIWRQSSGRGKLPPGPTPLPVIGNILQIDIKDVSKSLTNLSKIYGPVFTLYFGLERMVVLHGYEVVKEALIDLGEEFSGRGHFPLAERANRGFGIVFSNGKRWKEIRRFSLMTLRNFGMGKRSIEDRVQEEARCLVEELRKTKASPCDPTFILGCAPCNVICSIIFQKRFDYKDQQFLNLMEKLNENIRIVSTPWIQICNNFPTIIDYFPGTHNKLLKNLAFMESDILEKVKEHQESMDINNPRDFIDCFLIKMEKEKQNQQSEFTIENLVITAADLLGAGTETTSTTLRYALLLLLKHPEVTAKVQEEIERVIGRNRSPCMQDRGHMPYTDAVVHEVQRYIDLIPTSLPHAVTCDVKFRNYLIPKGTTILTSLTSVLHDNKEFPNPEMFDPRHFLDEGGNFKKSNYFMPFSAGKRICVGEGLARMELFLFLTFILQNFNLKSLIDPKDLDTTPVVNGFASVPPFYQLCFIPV
Sequence of Cytochrome P450 3A4 (Homo sapiens) (P08684 whole entry, looked up): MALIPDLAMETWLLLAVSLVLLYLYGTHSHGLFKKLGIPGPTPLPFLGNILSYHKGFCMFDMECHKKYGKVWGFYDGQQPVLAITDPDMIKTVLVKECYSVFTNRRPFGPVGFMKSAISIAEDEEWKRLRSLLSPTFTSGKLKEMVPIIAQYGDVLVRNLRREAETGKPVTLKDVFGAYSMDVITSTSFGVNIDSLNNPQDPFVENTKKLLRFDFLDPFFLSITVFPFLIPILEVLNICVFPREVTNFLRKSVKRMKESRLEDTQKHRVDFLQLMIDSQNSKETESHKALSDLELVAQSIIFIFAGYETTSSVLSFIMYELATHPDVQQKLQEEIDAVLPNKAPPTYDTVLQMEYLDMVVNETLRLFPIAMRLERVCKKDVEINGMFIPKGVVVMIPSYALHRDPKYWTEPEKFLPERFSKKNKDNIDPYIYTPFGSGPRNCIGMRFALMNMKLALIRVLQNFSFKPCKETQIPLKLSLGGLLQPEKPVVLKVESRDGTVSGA
Sequence of Cytochrome P450 2C9 (Homo sapiens) (P11712 whole entry, looked up): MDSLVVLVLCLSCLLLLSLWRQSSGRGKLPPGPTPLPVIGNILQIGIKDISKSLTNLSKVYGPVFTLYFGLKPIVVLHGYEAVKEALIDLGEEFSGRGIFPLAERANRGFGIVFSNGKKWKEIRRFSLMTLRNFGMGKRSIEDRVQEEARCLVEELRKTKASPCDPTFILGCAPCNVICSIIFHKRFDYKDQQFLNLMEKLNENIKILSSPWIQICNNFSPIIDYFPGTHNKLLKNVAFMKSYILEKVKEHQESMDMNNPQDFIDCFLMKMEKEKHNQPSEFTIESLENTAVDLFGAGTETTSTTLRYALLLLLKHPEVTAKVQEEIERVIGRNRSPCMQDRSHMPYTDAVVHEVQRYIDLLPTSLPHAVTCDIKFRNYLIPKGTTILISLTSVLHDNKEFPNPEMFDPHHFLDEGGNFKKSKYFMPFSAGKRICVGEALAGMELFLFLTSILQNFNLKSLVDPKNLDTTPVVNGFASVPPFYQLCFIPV
Sequence of Voltage-gated inwardly rectifying potassium channel KCNH2 (Homo sapiens) (Q12809 whole entry, looked up): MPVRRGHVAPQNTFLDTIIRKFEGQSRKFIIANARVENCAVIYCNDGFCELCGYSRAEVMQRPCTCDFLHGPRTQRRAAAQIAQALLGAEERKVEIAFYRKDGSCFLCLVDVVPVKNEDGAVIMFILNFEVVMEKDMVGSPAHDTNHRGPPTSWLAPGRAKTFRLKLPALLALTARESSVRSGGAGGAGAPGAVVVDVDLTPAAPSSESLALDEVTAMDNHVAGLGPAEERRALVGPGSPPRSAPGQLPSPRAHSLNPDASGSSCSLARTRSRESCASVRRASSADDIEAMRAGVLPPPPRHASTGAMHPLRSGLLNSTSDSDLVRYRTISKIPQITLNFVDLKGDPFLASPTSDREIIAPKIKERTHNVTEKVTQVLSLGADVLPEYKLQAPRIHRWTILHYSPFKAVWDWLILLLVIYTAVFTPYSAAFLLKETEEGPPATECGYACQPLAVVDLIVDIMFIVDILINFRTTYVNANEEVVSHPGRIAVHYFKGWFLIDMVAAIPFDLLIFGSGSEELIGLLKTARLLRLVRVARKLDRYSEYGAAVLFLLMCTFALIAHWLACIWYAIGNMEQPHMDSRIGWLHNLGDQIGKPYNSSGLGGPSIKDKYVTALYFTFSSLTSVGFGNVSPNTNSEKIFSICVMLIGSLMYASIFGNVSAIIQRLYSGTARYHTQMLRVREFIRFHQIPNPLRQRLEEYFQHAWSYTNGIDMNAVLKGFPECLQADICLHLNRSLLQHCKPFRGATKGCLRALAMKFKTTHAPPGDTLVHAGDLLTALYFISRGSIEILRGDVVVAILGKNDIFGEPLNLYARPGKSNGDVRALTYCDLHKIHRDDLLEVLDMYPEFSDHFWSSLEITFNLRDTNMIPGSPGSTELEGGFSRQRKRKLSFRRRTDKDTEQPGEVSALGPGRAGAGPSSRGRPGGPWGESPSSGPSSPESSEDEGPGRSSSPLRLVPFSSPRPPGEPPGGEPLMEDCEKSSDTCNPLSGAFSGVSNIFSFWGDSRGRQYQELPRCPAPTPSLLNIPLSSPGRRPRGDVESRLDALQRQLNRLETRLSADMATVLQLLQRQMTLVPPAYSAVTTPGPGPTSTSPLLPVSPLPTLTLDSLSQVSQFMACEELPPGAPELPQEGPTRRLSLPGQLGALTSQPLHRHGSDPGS

With `CC(C)[C@@H](Nc1ccc(C(F)(F)F)cc1Cl)C(=O)OC(C#N)c1cccc(Oc2ccccc2)c1` (some centres not stated), the Potency entry in assay [1], in assay [2], in assay [3], in assay [4], in [5] and in [7] was “inactive” in each case. Further, the Potency result in [8], in assay [9], in [10], in assay [13] and in assay [14] was “inactive” each time. The results for the Potency in [6], in assay [11] and in assay [12] were 7.42 µM (active), 10.8 µM (active) and 6.09 µM (active), respectively.
In the case of `Brc1cccc(-c2ccccc2)c1`, the Potency entry in assay [1], in assay [2], in assay [3], in [5], in assay [15] and in [7] was “inactive” throughout. Moreover, the Potency entry in assay [8], in [9], in assay [10], in assay [11] and in assay [14] was “inactive” each time. Further, the Potency in assay [6] was 24.5 µM (active); in assay [13], 12.7 µM (active).
`C[N+]1(C)[C@@H]2CC[C@H]1CC(OC(=O)C(CO)c1ccccc1)C2` (some centres not stated): the Potency entry in [1], in [2], in assay [3], in assay [5], in assay [6] and in assay [17] was “inactive” each time. For the same compound, the Potency entry in assay [18], in assay [15], in assay [7], in assay [8], in [9] and in [10] was “inactive” in each case. In addition, the Potency entry in assay [11], in assay [12], in assay [13], in [14] and in assay [19] was “inactive” in each case. Besides, the max activation in assay [16] is 5.17% and -0.275%.
Turning to `N#CCCl`, the Potency result in [1], in [2], in assay [3], in [5], in assay [6] and in assay [15] was “inactive” in each case. Further, the Potency result in assay [7], in [8] and in [9] was “inactive” throughout. For the same compound, the Potency in assay [10] was 29.5 µM (active); in assay [11], 37.1 µM (active); in assay [13], 33.1 µM (active).
As for `Clc1ccc(C2(Cn3cncn3)OCCO2)c(Cl)c1`, the Potency result in assay [1], in [2], in [3], in assay [4], in [17] and in assay [18] was “inactive” each time. Also, the Potency entry in [7], in [8], in assay [9] and in [14] was “inactive” throughout. In [16], the max activation was -0.146%. In addition, the Potency is 63.3 µM (active) in assay [10]; 3.17 µM (active) in [11]; 17.8 µM (active) in assay [12]; 28.3 µM (active) in assay [13]; 0.502 µM (active) in [19].
Regarding `O=P(Cl)(Cl)Cl`, the Potency result in [1], in assay [2], in [3], in [4], in assay [6] and in assay [15] was “inactive” each time. The Potency result in assay [7], in [8], in [9], in assay [10], in assay [12] and in [14] was “inactive” each time. Also, the Potency result in assay [19] was “inactive”. Moreover, the Potency in assay [13] is 23.9 µM (active).

The record behind these values is PubChem BioAssay (Tox21).
